From PubChem BioAssay AID1159580 (chemical genetic matrix, 2015)
Where “and” joins values, the source holds several entries; their conditions need not be identical. Equal entries are not always repeated. Hit rate of the full screen: of about 5,500 compounds, about 2,000 (36%) were called active. Roughly 18% stayed inconclusive and do not appear here. The list shows a part of the results. Unmarked numbers belong to inactive results. No stated cut-off is given here; in the data, active means normalized growth mostly below about 0.91 (no sharp cut-off); inconclusive means no clear call, values can overlap the other calls; inactive means mostly above about 0.92.

Test: chemical genetic growth profiling, strain panel (AID 1159580);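 further: tested at 20 µM; growth read once vehicle control cultures reached saturation at 30 °C; 1 = growth at the plate median or of vehicle wells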
Settings: S. cerevisiae deletion strains, growth OD

Work on `COc1c2occc2cc2ccc(=O)oc12` yielded a normalized growth (locus YAL013W, strain DEP1, stronger effect = lower value) of 0.992, a normalized growth (locus YAL021C, strain ccr4, stronger effect = lower value) of 0.966 and a normalized growth (locus YAL026C, strain drs2, stronger effect = lower value) of 0.954. The normalized growth (locus YAL030W, strain snc1, stronger effect = lower value) was 0.975, the normalized growth (locus YBL061C, strain skt5, stronger effect = lower value) was 0.973 and the normalized growth (locus YBR009C, strain hhf1, stronger effect = lower value) was 0.878 (active). The normalized growth (locus YBR021W, strain FUR4, stronger effect = lower value) was 1.08, the normalized growth (locus YBR023C, strain chs3, stronger effect = lower value) was 0.926 and the normalized growth (locus YBR171W, strain sec66, stronger effect = lower value) was 0.945. For the same compound, the normalized growth (locus YBR229C, strain ROT2, stronger effect = lower value) was 1.01, the normalized growth (locus YBR231C, strain swc5, stronger effect = lower value) was 1.03 and the normalized growth (locus YBR279W, strain paf1, stronger effect = lower value) was 0.98. The normalized growth (locus YCL011C, strain gbp2, stronger effect = lower value) was 0.88 (active), the normalized growth (locus YCL016C, strain dcc1, stronger effect = lower value) was 0.888 (active) and the normalized growth (locus YCL029C, strain bik1, stronger effect = lower value) was 0.976. It also gave a normalized growth (locus YCL061C, strain MRC1, stronger effect = lower value) of 0.931, a normalized growth (locus YCL069W, strain vba3, stronger effect = lower value) of 0.96 and a normalized growth (locus YCR088W, strain abp1, stronger effect = lower value) of 0.998. For the same compound, the normalized growth (locus YDL005C, strain med2, stronger effect = lower value) was 0.987, the normalized growth (locus YDL035C, strain GPR1, stronger effect = lower value) was 0.956 and the normalized growth (locus YDL040C, strain nat1, stronger effect = lower value) was 0.995. The normalized growth (locus YDL074C, strain BRE1, stronger effect = lower value) was 0.908, the normalized growth (locus YDL101C, strain DUN1, stronger effect = lower value) was 0.958 and the normalized growth (locus YDL134C, strain PPH21, stronger effect = lower value) was 0.997. The normalized growth (locus YDL185W, strain tfp1, stronger effect = lower value) was 0.928, the normalized growth (locus YDL192W, strain arf1, stronger effect = lower value) was 0.969 and the normalized growth (locus YDR001C, strain nth1, stronger effect = lower value) was 0.983. The normalized growth (locus YDR069C, strain doa4, stronger effect = lower value) was 0.964, the normalized growth (locus YDR101C, strain arx1, stronger effect = lower value) was 0.993 and the normalized growth (locus YDR137W, strain rgp1, stronger effect = lower value) was 0.954. The normalized growth (locus YDR150W, strain NUM1, stronger effect = lower value) was 0.952, the normalized growth (locus YDR159W, strain sac3, stronger effect = lower value) was 1.02 and the normalized growth (locus YDR162C, strain NBP2, stronger effect = lower value) was 0.931. For the same compound, the normalized growth (locus YDR195W, strain ref2) was 1.17 [resistant] (active), the normalized growth (locus YDR297W, strain sur2, stronger effect = lower value) was 0.978 and the normalized growth (locus YDR318W, strain mcm21, stronger effect = lower value) was 0.953. For the same compound, the normalized growth (locus YDR334W, strain swr1, stronger effect = lower value) was 0.919, the normalized growth (locus YDR335W, strain msn5, stronger effect = lower value) was 0.982 and the normalized growth (locus YDR388W, stronger effect = lower value) was 0.985. For the same compound, the normalized growth (locus YDR392W, strain spt3, stronger effect = lower value) was 0.852, the normalized growth (locus YDR502C, strain sam2, stronger effect = lower value) was 0.957 and the normalized growth (locus YEL003W, strain gim4, stronger effect = lower value) was 0.988. The normalized growth (locus YEL037C, strain rad23, stronger effect = lower value) was 0.944, the normalized growth (locus YEL061C, strain CIN8 (second series), stronger effect = lower value) was 0.981 and the normalized growth (locus YEL061C, strain CIN8, stronger effect = lower value) was 0.999. It also gave a normalized growth (locus YER015W, strain faa2, stronger effect = lower value) of 0.965, a normalized growth (locus YER016W, strain bim1, stronger effect = lower value) of 1 and a normalized growth (locus YER110C, stronger effect = lower value) of 0.948. For the same compound, the normalized growth (locus YER111C, strain swi4, stronger effect = lower value) was 0.973, the normalized growth (locus YER155C, strain BEM2 (second series), stronger effect = lower value) was 0.866 and the normalized growth (locus YER155C, strain BEM2, stronger effect = lower value) was 1.03. For the same compound, the normalized growth (locus YER167W, strain BCK2, stronger effect = lower value) was 0.982, the normalized growth (locus YFR010W, strain ubp6, stronger effect = lower value) was 0.94 and the normalized growth (locus YGL078C, strain dbp3, stronger effect = lower value) was 0.99. It also gave a normalized growth (locus YGL086W, strain mad1, stronger effect = lower value) of 0.961, a normalized growth (locus YGL167C, strain pmr1, stronger effect = lower value) of 0.998 and a normalized growth (locus YGL173C, strain kem1, stronger effect = lower value) of 0.973. The normalized growth (locus YGL227W, strain vid30, stronger effect = lower value) was 0.988, the normalized growth (locus YGL240W, strain doc1, stronger effect = lower value) was 0.99 and the normalized growth (locus YGL248W, strain PDE1, stronger effect = lower value) was 0.999. The normalized growth (locus YGL253W, strain hxk2, stronger effect = lower value) was 0.942, the normalized growth (locus YGR078C, strain PAC10, stronger effect = lower value) was 0.922 and the normalized growth (locus YGR135W, strain pre9, stronger effect = lower value) was 0.935. It also gave a normalized growth (locus YGR229C, strain SMI1, stronger effect = lower value) of 0.948, a normalized growth (locus YGR252W, strain gcn5, stronger effect = lower value) of 0.817 and a normalized growth (locus YHR013C, strain ard1, stronger effect = lower value) of 0.935. For the same compound, the normalized growth (locus YHR027C, strain rpn1, stronger effect = lower value) was 0.956, the normalized growth (locus YHR030C, strain SLT2, stronger effect = lower value) was 0.995 and 1.02 and the normalized growth (locus YHR079C, strain IRE1 (second series), stronger effect = lower value) was 0.992. For the same compound, the normalized growth (locus YHR079C, strain IRE1, stronger effect = lower value) was 1.03, the normalized growth (locus YHR094C, strain hxt1, stronger effect = lower value) was 0.988 and the normalized growth (locus YHR129C, strain ARP1, stronger effect = lower value) was 0.996. For the same compound, the normalized growth (locus YHR142W, strain chs7, stronger effect = lower value) was 0.856 (active), the normalized growth (locus YHR200W, strain rpn10, stronger effect = lower value) was 0.928 and the normalized growth (locus YIL066C, strain RNR3, stronger effect = lower value) was 0.933. For the same compound, the normalized growth (locus YIL073C, strain SPO22, stronger effect = lower value) was 0.865, the normalized growth (locus YIL125W, strain kgd1, stronger effect = lower value) was 1 and the normalized growth (locus YIR030C, strain dcg1, stronger effect = lower value) was 0.998. For the same compound, the normalized growth (locus YJL092W, strain hpr5, stronger effect = lower value) was 0.917 (active), the normalized growth (locus YJL095W, strain BCK1 (second series), stronger effect = lower value) was 0.982 and the normalized growth (locus YJL095W, strain BCK1, stronger effect = lower value) was 0.911 and 1.02. The normalized growth (locus YJL115W, strain asf1, stronger effect = lower value) was 0.943, the normalized growth (locus YJL129C, strain trk1, stronger effect = lower value) was 0.987 and the normalized growth (locus YJL134W, strain LCB3, stronger effect = lower value) was 0.985. The normalized growth (locus YJL154C, strain vps35, stronger effect = lower value) was 0.984, the normalized growth (locus YJL164C, strain tpk1, stronger effect = lower value) was 0.945 and the normalized growth (locus YJL166W, strain qcr8, stronger effect = lower value) was 0.943. For the same compound, the normalized growth (locus YJL168C, strain set2, stronger effect = lower value) was 0.985, the normalized growth (locus YJL187C, strain SWE1 (second series), stronger effect = lower value) was 0.974 and the normalized growth (locus YJL187C, strain SWE1, stronger effect = lower value) was 0.976. The normalized growth (locus YJR043C, strain POL32, stronger effect = lower value) was 0.953 and the normalized growth (locus YJR066W, strain TOR1, stronger effect = lower value) was 0.969.
